PubChem BioAssay AID686979 (National Center for Advancing Translational Sciences (NCATS), 2013)
Several values for one entry are separate records, joined by “and”; a condition that tells them apart may be missing. Equal entries are not always repeated. In all, about 420,000 compounds went through this assay and about 50,000 (12%) were called active. Roughly 26% stayed inconclusive and do not appear here. Many of the other results were omitted from the sample, so actives are more common in it than they were. Values without a mark were called inactive. Calls follow the shape of the dose curve; as a rule, active = well fitted inhibition curve with a large enough effect; inconclusive = small, poorly fitted or top-dose-only effect; inactive = flat fitted curve, though single readings scatter.

Assay: qHTS for Inhibitors of human tyrosyl-DNA phosphodiesterase 1 (TDP1): qHTS in cells in presence of CPT; also: nearly all actives have a fitted effect of over 55% in size
Details: chicken DT40 Tdp1-/-;hTDP1 cells + 20 nM CPT, ATP luminescence, 48 h; series mostly up to 46.2 µM; activity change, negative = growth inhibition: at the top concentration
In short: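 Chicken DT40 Tdp1-/- cells stably complemented with human TDP1 were seeded at 400 cells/well in medium containing 20 nM camptothecin, exposed to pin-transferred compounds, and grown at 37 °C for at least 48 hr. Viability was read as ATP luminescence.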
% is scaled to controls: 0 for no effect and ±100 for the full control effect; potency is read from the fitted curve at half-maximal effect.

SMILES | activity change, negative = growth inhibition | Potency
COCCNC(=O)c1ccccc1NS(=O)(=O)c1ccc(C)c([N+](=O)[O-])c1 | -3.71% | 
COc1ccc(S(=O)(=O)N2CCN(c3cnccn3)CC2)cc1 | -12.7% | 
Cc1cccc(C(=O)OCC(=O)NCC(C)C)c1O | 14.8% | 
CC1=NN(C(=O)c2ccc(Br)cc2)C(O)(c2ccccc2)C1 (stereo unspecified) | -21% | 
O=C(Nc1cccc(C(=O)O)c1)/C(=C\c1ccccc1)NC(=O)c1ccc(Br)o1 | 3.2% | 
Clc1cccc[n+]1CCCC[n+]1ccccc1Cl | -12.7% | 
CNS(=O)(=O)c1cccc(C(=O)NCC2CCCCC2)c1 | -6.28% | 
CN(C)c1ccc(/C=C/c2sc3ccccc3[n+]2CCCCBr)cc1 |  | 0.316 µM (active)
NC(=S)N/N=C/c1ccc([N+](=O)[O-])cc1 | -18.6% | 
CN(c1ccccc1)S(=O)(=O)c1ccc2[nH]c(=O)[nH]c2c1 | -4.05% | 
COc1ccc(N2CCN(C(=O)CNC(=O)c3ccc(Br)o3)CC2)cc1 | 13.1% | 
COc1ccc(C(=O)NCCCN2CCOCC2)cc1Br | -0.798% | 
O=C1c2oc3ccccc3c(=O)c2C(c2cccc(O)c2)N1c1ccccn1 (stereo unspecified) |  | 20.6 µM (active)
CCOC(=O)c1ccccc1CN1C(=O)c2ccccc2S1(=O)=O | 0.131% | 
CS(=O)(=O)N1CCC(C(=O)N2CCN(c3ccccc3)CC2)CC1 | -15.5% | 
CCOc1ccccc1NC(=O)Cn1nnc(C(=O)NCc2cccs2)c1N |  | 5.2 nM (active) and 130 nM (active)
COc1cccc(CNc2nc3nc4c(c(=O)n3[nH]2)CCC4)c1 | 7.39% | 
COc1cc(NC(=S)N2CCCC(C)C2)c(OC)cc1Cl (stereo unspecified) | 0.248% | 
O=C(CN1Cc2ccccc2OC(c2ccccc2)C1)N1CCCCC1c1cccnc1 (stereo unspecified) | -0.761% [at 9.04 µM] | 
C=C1C([C@@]2(C)C(OC(C)=O)CC(=O)O[C@@](C)(COC(C)=O)C2CC(=O)OC)C(OC=O)C(OC(=O)C(O)C(C)CC)[C@]2(C)C(c3ccoc3)CC(=O)C12O (stereo partly specified) |  | 2.59 µM (active)
CCCC(=O)Nc1nnc(-c2ccccc2)o1 | 0.251% | 
O=C(NCc1cccnc1)c1nc(-c2cccs2)no1 | 14.9% | 

SMILES | activity change, negative = growth inhibition | Potency
O=C(Nc1cccc(Cl)c1)C1CCCN(c2cnccn2)C1 (stereo unspecified) | -16.5% | 
COC(=O)[C@@H]1C[C@H]2CC[C@H](O)C[C@H]2N1Cc1ccc(N2CCN(C)CC2)cc1 | 2.1% | 
O=C(Cn1c[n+](CC(=O)c2ccc([N+](=O)[O-])cc2)cn1)c1ccc([N+](=O)[O-])cc1 |  | 16.4 µM (active)
C[C@H]1CN([C@@H](C)CO)C(=O)CCCn2nncc2CO[C@@H]1CN(C)Cc1ccc(Oc2ccccc2)cc1 |  | 23.1 µM (active)
O=C(Nc1nnc(Cc2ccc(Cl)cc2)s1)c1cccnc1 | 1.2% | 
COc1ccc(/C=C(\NC(=O)c2ccc(OC)c(OC)c2)C(=O)NCCc2c[nH]c3ccccc23)cc1 | -1.48% | 
Cc1cccc(N=C2NN=C(c3c[nH]c4ccccc34)CS2)c1 | -9.71% | 
O=C(Nc1ccncc1)c1ccccc1[N+](=O)[O-] | -26.9% | 
COc1ccc(S(=O)(=O)N2CCN(C(=S)NCC3CCCO3)CC2)cc1OC (stereo unspecified) | 6.64% | 
CCOC(=O)c1c(C)[nH]c(C2=NNC(=NC(C)COC)SC2)c1C (stereo unspecified) |  | 20.6 µM (active)
O=C(Nc1ccc(S(=O)(=O)NCC2CCCO2)cc1)c1ccc(F)cc1 (stereo unspecified) |  | 14.6 µM (active)
O=C(CCN1C(=O)C2CCCCC2C1=O)Nc1ccc(OC(F)F)cc1 (stereo unspecified) | 0.993% | 
CCCC/S(C)=N/S(=O)(=O)c1ccc(C)cc1 (stereo unspecified) | 20% | 
CCOc1n[nH]c(-c2ccccc2)n1 | -5.81% | 
CCOC(=O)CNC(=O)/C(=C\c1ccc(F)cc1)NC(=O)c1ccccc1 | -0.888% | 
C=C(C)C(=O)O[C@H]1C/C(C)=C\C(=O)/C=C(\C)[C@H](O)[C@@H]2OC(=O)C(=C)[C@@H]21 |  | 0.58 µM (active)
CCCc1cc(=O)n2[nH]c(NCc3ccc(CC)cc3)nc2n1 | -1.57% | 
COc1ccc(C(=O)COC(=O)c2ccc([N+](=O)[O-])s2)cc1OC | -14.7% | 
CCN1/C(=C/c2ccc3ccc(C)cc3[n+]2CC)Sc2ccccc21 |  | 2.06 µM (active)
COc1cccc(NC(=O)CN(C)C(=O)c2cc(C3CC3)nn2-c2ccccc2)c1 | -10.6% | 
CC(C)(C)NC(=O)C(CCc1ccccc1)n1c(=O)c(-c2ccccc2)nc2ccccc21 (stereo unspecified) |  | 5.17 µM (active)
CCN(C(=O)COC(=O)c1c(C)nn(-c2ccccc2)c1Cl)c1c(N)n(Cc2ccccc2)c(=O)[nH]c1=O | 7.19% | 

SMILES | activity change, negative = growth inhibition | Potency
CCOC(=O)C1=C(c2ccccc2)NC(=O)NC1c1cc(OC)c(OC)cc1OC (stereo unspecified) | 3.86% | 
CC(=O)c1ccc(S(=O)(=O)Nc2ccc(-c3ccc4nncn4n3)cc2)cc1 | 26% | 
O=C(CN1CCN(C(=O)c2ccco2)CC1)Nc1ccc2c(c1)OCO2 | 9.66% | 
O=C(Nc1ccccc1C(=O)NCC1CCCO1)c1ccccc1F (stereo unspecified) | 6.83% | 
Cc1cc(NC(=O)CSCc2nc(-c3cccc(Cl)c3)oc2C)no1 | -4.98% | 
CCc1nnc(NC(=O)C2CCN(C(=O)c3ccccc3C)CC2)s1 | 2.38% | 
Cc1ccn2cc(C(=O)NC3CCN(Cc4ccccc4)CC3)nc2c1 | -22.4% | 
CCOc1ccc(C(CC(=O)O)NC(=O)COc2ccccc2)cc1 (stereo unspecified) | -2.55% | 
O=C1CCCCC1C(=O)c1ccccc1 (stereo unspecified) |  | inactive
Cc1ccc(C(CNC(=O)Nc2cccc(C)c2)N2CCN(C)CC2)cc1 (stereo unspecified) | -3.68% | 
Cn1c2ccccc2c(=O)c2c(O)cccc21 | 1.89% | 
O=C(CSC1=Nc2ccccc2C2=NC(CC(=O)NCc3ccco3)C(=O)N12)NCc1ccco1 (stereo unspecified) | -13.9% | 
O=C(c1cnccn1)N1CCC2(CCCN(Cc3ccccc3)C2)CC1 | 20.2% | 
CC1Cc2ccccc2N1S(=O)(=O)c1c(N)n(C)c(=O)n(C)c1=O (stereo unspecified) | -1.47% | 
COc1ccc2oc(C(=O)NCC(Cc3ccccc3)N(C)C)c(C)c2c1 (stereo unspecified) | -53.9% | 
CC/C(C)=N/Nc1nc2sc3c(c2c(=O)[nH]1)CC(C)(C)OC3 | 1.97% | 
O=C(Nc1nnc([C@H]2C[C@H](O)[C@@H](CO)O2)s1)c1cccc(Cl)c1 | -16.4% | 
CCN(CC)CCN(C(=O)c1ccc(S(=O)(=O)N2CCOCC2)cc1)c1nc2cc3c(cc2s1)OCCO3 | -18.7% | 
CCCNC(=S)N1CCC(NC(=O)c2ccc(OC)cc2)CC1 | -5.72% | 
CC(=O)c1ccc(N2CCN(C(=O)CCNC(=O)Cn3ccc4ccccc4c3=O)CC2)cc1 | -22.6% | 
Cc1ccnc(-n2sc3ccccc3c2=O)n1 |  | 7.31 µM (active)
CC(C)NC(=O)C1(C)CCCCCN1C(=O)c1ccc(-c2ccccc2)cc1 (stereo unspecified) |  | 18.4 µM (active)

SMILES | activity change, negative = growth inhibition | Potency
CC(C)c1ccc(OCC(O)Cn2cnc3ccccc32)cc1 (stereo unspecified) |  | 18.4 µM (active)
CCCCC(CCCC)c1ccc(C=Nc2ccc(/C=C/c3ccnc4ccccc34)cc2)cc1 |  | 17.8 µM (active)
CCc1ccc[n+](-c2nc([O-])sc2C=O)c1 | -0.903% | 
Cc1ccc(S(=O)(=O)c2c[nH]c3ccc(C)cc3c2=O)cc1 | -15.1% | 
CC(NCc1cccs1)C(=O)Nc1cc(Cl)cc(Cl)c1 (stereo unspecified) | -1% | 
Cc1ccc(-c2cc(C(=O)Nc3nn[nH]n3)c3ccccc3n2)c(C)c1 | 10.7% | 
CCOc1ccc(NC(=O)CC2C(=O)N(c3ccccc3)C(=O)N2CCOC)cc1 (stereo unspecified) | 7.81% | 
Cc1ccc(C(=O)Nc2nc(-c3ccccc3)ns2)cc1 | 3.18% | 
CCc1ccccc1NC(=O)CSc1nnc(CCNC(=O)OC(C)(C)C)o1 | 4.67% | 
CCOC(=O)c1sc(=NC(=O)c2ccc(Br)cc2)n(C)c1C | 3.17% | 
O=c1oc2ccccc2c(=O)c2ccccc12 | 1.66% | 
COC(=O)[C@@]1(Cc2ccc(OC)cc2)[C@H]2c3cc(C(=O)N4CCCC4)n(Cc4ccc(OC(F)(F)F)cc4)c3C[C@H]2CN1C(=O)c1ccccc1 |  | 16.4 µM (active)
O=C(CN1C(=O)CC(c2ccccc2)S(=O)(=O)c2ccccc21)NC1CCCC1 (stereo unspecified) | -12.7% | 
O=C(CN1CCN(c2ncc(C(F)(F)F)cc2Cl)CC1)Nc1ccc2c(c1)OCO2 | -13.8% | 
CCCC(=O)Nc1cccc(NC(=S)NC(=O)C(C)Oc2ccc(Cl)cc2Cl)c1 (stereo unspecified) | -2.94% | 
Cc1ccc(OCC(=O)OCc2cc(=O)n3nc(C4CC4)sc3n2)cc1 | -14.9% | 
Nc1scc[n+]1Cc1cccc2cccnc12 | 4.35% | 
Cc1ccc(N2C(=O)CN=C2Nc2nc(C)cc(C)n2)cc1 | -2.45% | 
Cc1c(C2=CCN(S(=O)(=O)c3ccc(Cl)cc3)CC2)c2ccccc2n1C | -25% | 
Cc1ccc(/C=C(\C#N)C(=O)Nc2cccc3ncccc23)o1 |  | 16.4 µM (active)
CCOC(=O)c1cccc(NC(=O)CCn2nnc3ccccc32)c1 | -24.8% | 
CCOC(=O)c1c(C)c(C(=O)NCCc2ccc(S(N)(=O)=O)cc2)c(C)n1CC | -8.97% | 

SMILES | activity change, negative = growth inhibition | Potency
O=C(NCCc1ccc(Cl)cc1)c1ccc2c(c1)N(Cc1ccc(F)cc1)C(=O)CS2 |  | 20.6 µM (active)
CCc1cc(-c2nnc(SCC(=O)NC3CC3)n2C)cs1 | 22.9% | 
Cc1csc(NC(=O)CSc2nnc(-c3cccnc3)o2)n1 | -4.05% | 
CC(=O)Nc1ccc(S(=O)(=O)NC2(C(F)(F)F)C(=O)NC(C)=C2C#N)cc1 (stereo unspecified) | -13.2% | 
COc1ccccc1C(=O)NC(=O)COC(=O)c1ccco1 | 17.6% | 
O=c1[nH]n(-c2ccc([N+](=O)[O-])cc2)c(=O)c2ccccc12 | -3.34% | 
N#C/C(=C\c1cccnc1)C(=O)Nc1ccc(SC(F)F)cc1 | -28.9% | 
COc1ccc(C2c3c(oc4ccccc4c3=O)C(=O)N2Cc2ccc3c(c2)OCO3)cc1 (stereo unspecified) | -0.0902% | 
Cc1onc(-c2c(F)cccc2Cl)c1C(=O)N(C)CC(=O)Nc1cccc(F)c1 | 10.5% | 
CC(OC(=O)c1ccc2ccccc2n1)C(=O)c1ccccc1 (stereo unspecified) | -20.7% | 
C=C1O[C@@](CO)(n2cnc3c(N)ncnc32)[C@H](O)[C@@H]1O | 9.16% [at 92.5 µM] | 
C=CCC[C@@H](Cc1ccc(F)cc1)C(=O)OC[C@@H](C)NC(=O)[C@H](CC=C)CC(=O)N(CCO)Cc1ccccc1 |  | 13 µM (active)
CC(CC(=O)N1CCN(S(=O)(=O)c2ccccc2)CC1)n1cncn1 (stereo unspecified) | -13.1% | 
CCCc1nc(N2CCN(C)CC2)c2sc(=S)n(-c3ccccc3)c2n1 |  | 18.4 µM (active)
Nc1ccccc1/C=N\N=C/c1ccccc1N | 1.29% | 
COc1ccc(-n2c(=O)c(C)nc3cnc(N4CCOCC4)nc32)cc1 | 1.15% | 
CCCN(C(=O)CSc1nnc(N)s1)c1c(N)n(Cc2ccccc2)c(=O)[nH]c1=O | 9.05% | 
CC(C)(C)c1ccc(/C=C/C(=O)Nc2ncccn2)cc1 | -28.6% | 
